# PubChem BioAssay
# The source made the active and inactive calls.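 The calls were made as follows, unless noted: active = RAM network inhibition above 8.4% in each of two replicates, 3 SD over the compound average; inconclusive = above 8.4% inhibition in only one replicate; inactive = 8.4% inhibition or less in each replicate.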
# Assay: inhibitors of the yeast RAM network, pilot screen, dse1pr::URA3 reporter, 5-FOA selection (AID 869;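 active = inhibition over a set limit, the all-compound mean plus 3 SD, in both replicate runs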;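 also: 0% = DMSO wells with no growth and 100% = 10 µM 1-NA-PP1 with full growth; RAM network block rescues cells from 5-FOA so hits raise OD615 growth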)
# Conditions: S. cerevisiae dse1pr::URA3 5-FOA growth, OD615, 2 d; at 10 µM; hits give high values; strain carries analog-sensitive mutant Cbk1 kinase
row,SMILES,inhibition
1,O=C(CNC(=O)Cn1ccc2ccccc2c1=O)NCCCN1CCN(c2cccc(Cl)c2)CC1,1.63% (inactive)
2,COc1ccc(C(=O)Nc2ccccc2-c2nnn(CC(=O)NCc3ccco3)n2)cc1,4.12% (inactive)
3,CC(=O)c1ccc(N2CCN(C(=O)c3ccc(NC(=O)C4CCCO4)cc3)CC2)cc1 (stereo not given),2.3% (inactive)
4,CCOC(=O)N1CCN(c2nc(SC)nc3sc4c(c23)CC(C)(C)OC4)CC1,0.54% (inactive)
5,CCOc1ccc(-n2c(SCC(N)=O)nc3c(c2=O)SCC3)cc1,2.31% (inactive)
6,CCn1cc(C(=O)NCc2cccnc2)c2cc(OC)c(OC)cc2c1=O,1.67% (inactive)
7,Cc1ccc(C(=O)c2cn[nH]c2-c2cc(Cl)ccc2O)cc1,1.08% (inactive)
8,COCCn1c(=O)[nH]c2cc(C(=O)NCCN3CCN(c4ccccc4F)CC3)ccc2c1=O,1.31% (inactive)
9,C=CCOC(=O)CCCC(=O)NC1CCCCC1,1.58% (inactive)
10,CCN1CCN(Cc2nc3c(c(=O)n(C)c(=O)n3C)n2CCCc2ccccc2)CC1,0.665% (inactive)
11,c1cncc(CNc2c3c(nc4nnnn24)CCCC3)c1,0.45% (inactive)
12,CCOc1ccc(-n2c(SCC(=O)Nc3ccc4c(c3)OCCO4)nc3c(c2=O)SCC3)cc1,3.17% (inactive)
13,N#C/C(=C1\CCCN1)c1ccc2ccccc2n1,2.02% (inactive)
14,CN1CCCCc2c1[nH]c1ccccc1c2=O,0.42% (inactive)
15,CC(=O)Nc1cc(OC(=O)c2ccco2)cc(OC(=O)c2ccco2)c1,1.36% (inactive)
16,O=C(Cn1nnc(-c2ccccc2NC(=O)c2ccccc2F)n1)NCc1ccco1,1.39% (inactive)
17,CCCCC(NC(C)=O)c1nc2ccccc2n1CCCC (stereo not given),1.69% (inactive)
18,NC1=C(c2ccc(F)cc2)C(=O)CS1,1.85% (inactive)
19,COc1ccc(CNc2oc(COc3ccccc3)nc2C#N)cc1,4.33% (inactive)
20,O=C(CCCOc1ccccc1)Nc1nnc(C2CCCO2)s1 (stereo not given),3.7% (inactive)

row,SMILES,inhibition
1,CCN(CC)S(=O)(=O)c1cc(Br)ccc1OC,0.72% (inactive)
2,COC(=O)c1cn(NC(=O)C2CCCCC2)c(=O)c2ccccc12,-0.16% (inactive)
3,CC(C)Sc1nc(N)c2c3c(sc2n1)CN(C)CC3,1.16% (inactive)
4,CCOC(=O)N1CCC(NC(=O)C(NC(=O)C2CCCCC2)C(C)C)CC1 (stereo not given),2% (inactive)
5,CCOc1cc(C2C(C(=O)c3ccco3)=C(O)C(=O)N2CCc2ccccc2)ccc1O (stereo not given),4.93% (inactive)
6,COc1cc2c(cc1OC)C(C(=O)Nc1cccc(C)n1)C(c1cccnc1)N(C)C2=O (stereo not given),0.58% (inactive)
7,CCCC(=O)Nc1cc(C)c(NC(=O)Cc2ccccc2)cn1,0.135% (inactive)
8,Cc1cccc(C)c1NC(=O)CSc1nnc([C@@H]2CCCN2C(=O)OC(C)(C)C)o1,2.23% (inactive)
9,COc1cc(C2/C(=C(\O)c3cc(C)ccc3C)C(=O)C(=O)N2CCN(C)C)ccc1O (stereo not given),1.94% (inactive)
10,Cc1cc(C)nc(NS(=O)(=O)c2ccc(NC(=O)c3cccs3)cc2)n1,0.89% (inactive)
11,CC1CCCN(c2nc3c(c(=O)n(C)c(=O)n3C)n2Cc2ccccc2)C1 (stereo not given),1.67% (inactive)
12,OCC1(c2cc(C(F)(F)F)n[nH]2)CCCCC1,1.2% (inactive)
13,Cn1cc(S(=O)(=O)CC(=O)Nc2ccc3c(c2)OCCO3)c2ccccc21,3.01% (inactive)
14,S=c1nc(-c2ccccc2)n(CCN2CCOCC2)c2c1CCCC2,1.71% (inactive)
15,Cc1cc(C)n(-c2cc(=O)n(C)c(=O)n2C)n1,0.755% (inactive)
16,CN(C)/C=N/c1c(C#N)cnn1-c1nc2ccccc2s1,1.28% (inactive)
17,CC(C)N(C(=O)C1CC(=O)OC12CCCCC2)C(C)C (stereo not given),1.32% (inactive)
18,Cc1cccc(N2CCN(c3nc4ccccc4n4cnnc34)CC2)c1C,1.89% (inactive)
19,Cc1ccc(C(=O)N2CCN(C)CC2)cc1S(=O)(=O)N1CCCCC1,1.31% (inactive)
20,Brc1cc(Br)c2ncnc(N3CCCCC3)c2c1,2.7% (inactive)

# Assay: RAM signaling pathway blockade in yeast – S. cerevisiae, Pdr1DBD-CYC8 efflux-inhibited sensitized strain, primary screen (AID 1298);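 also: 0% = DMSO untreated cells without growth and 100% = 10 µM 1-NA-PP1 full growth; higher means more yeast growth rescued from 5-FOA killing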
# Conditions: S. cerevisiae cbk1-as DSE1-URA3 strain, 5-FOA growth OD615, 2 d; at 50 µM; hits give high values
row,SMILES,RAM network inhibition
1,O=C(CNC(=O)Cn1ccc2ccccc2c1=O)NCCCN1CCN(c2cccc(Cl)c2)CC1,2.03% (inactive)
2,COc1ccc(C(=O)Nc2ccccc2-c2nnn(CC(=O)NCc3ccco3)n2)cc1,7.41% (inactive)
3,CC(=O)c1ccc(N2CCN(C(=O)c3ccc(NC(=O)C4CCCO4)cc3)CC2)cc1 (stereo not given),1.4% (inactive)
4,CCOC(=O)N1CCN(c2nc(SC)nc3sc4c(c23)CC(C)(C)OC4)CC1,9.5% (inactive)
5,CCOc1ccc(-n2c(SCC(N)=O)nc3c(c2=O)SCC3)cc1,7.32% (inactive)
6,CCn1cc(C(=O)NCc2cccnc2)c2cc(OC)c(OC)cc2c1=O,7.22% (inactive)
7,Cc1ccc(C(=O)c2cn[nH]c2-c2cc(Cl)ccc2O)cc1,-1.14% (inactive)
8,COCCn1c(=O)[nH]c2cc(C(=O)NCCN3CCN(c4ccccc4F)CC3)ccc2c1=O,9.5% (inactive)
9,C=CCOC(=O)CCCC(=O)NC1CCCCC1,4.88% (inactive)
10,CCN1CCN(Cc2nc3c(c(=O)n(C)c(=O)n3C)n2CCCc2ccccc2)CC1,7.54% (inactive)
11,c1cncc(CNc2c3c(nc4nnnn24)CCCC3)c1,-0.36% (inactive)
12,CCOc1ccc(-n2c(SCC(=O)Nc3ccc4c(c3)OCCO4)nc3c(c2=O)SCC3)cc1,9.35% (inactive)
13,N#C/C(=C1\CCCN1)c1ccc2ccccc2n1,3.18% (inactive)
14,CN1CCCCc2c1[nH]c1ccccc1c2=O,-1.45% (inactive)
15,CC(=O)Nc1cc(OC(=O)c2ccco2)cc(OC(=O)c2ccco2)c1,5.4% (inactive)
16,O=C(Cn1nnc(-c2ccccc2NC(=O)c2ccccc2F)n1)NCc1ccco1,4.52% (inactive)
17,CCCCC(NC(C)=O)c1nc2ccccc2n1CCCC (stereo not given),4.56% (inactive)
18,NC1=C(c2ccc(F)cc2)C(=O)CS1,5.83% (inactive)
19,COc1ccc(CNc2oc(COc3ccccc3)nc2C#N)cc1,2.19% (inactive)
20,O=C(CCCOc1ccccc1)Nc1nnc(C2CCCO2)s1 (stereo not given),8.72% (inactive)

row,SMILES,RAM network inhibition
1,CCN(CC)S(=O)(=O)c1cc(Br)ccc1OC,1.97% (inactive)
2,COC(=O)c1cn(NC(=O)C2CCCCC2)c(=O)c2ccccc12,5.38% (inactive)
3,CC(C)Sc1nc(N)c2c3c(sc2n1)CN(C)CC3,5.2% (inactive)
4,CCOC(=O)N1CCC(NC(=O)C(NC(=O)C2CCCCC2)C(C)C)CC1 (stereo not given),6.39% (inactive)
5,CCOc1cc(C2C(C(=O)c3ccco3)=C(O)C(=O)N2CCc2ccccc2)ccc1O (stereo not given),4.16% (inactive)
6,COc1cc2c(cc1OC)C(C(=O)Nc1cccc(C)n1)C(c1cccnc1)N(C)C2=O (stereo not given),6.27% (inactive)
7,CCCC(=O)Nc1cc(C)c(NC(=O)Cc2ccccc2)cn1,2.84% (inactive)
8,Cc1cccc(C)c1NC(=O)CSc1nnc([C@@H]2CCCN2C(=O)OC(C)(C)C)o1,8.94% (inactive)
9,COc1cc(C2/C(=C(\O)c3cc(C)ccc3C)C(=O)C(=O)N2CCN(C)C)ccc1O (stereo not given),10.3% (inactive)
10,Cc1cc(C)nc(NS(=O)(=O)c2ccc(NC(=O)c3cccs3)cc2)n1,0.21% (inactive)
11,CC1CCCN(c2nc3c(c(=O)n(C)c(=O)n3C)n2Cc2ccccc2)C1 (stereo not given),1.56% (inactive)
12,OCC1(c2cc(C(F)(F)F)n[nH]2)CCCCC1,-0.68% (inactive)
13,Cn1cc(S(=O)(=O)CC(=O)Nc2ccc3c(c2)OCCO3)c2ccccc21,3.07% (inactive)
14,S=c1nc(-c2ccccc2)n(CCN2CCOCC2)c2c1CCCC2,6.76% (inactive)
15,Cc1cc(C)n(-c2cc(=O)n(C)c(=O)n2C)n1,4.35% (inactive)
16,CN(C)/C=N/c1c(C#N)cnn1-c1nc2ccccc2s1,4.53% (inactive)
17,CC(C)N(C(=O)C1CC(=O)OC12CCCCC2)C(C)C (stereo not given),0.1% (inactive)
18,Cc1cccc(N2CCN(c3nc4ccccc4n4cnnc34)CC2)c1C,-0.66% (inactive)
19,Cc1ccc(C(=O)N2CCN(C)CC2)cc1S(=O)(=O)N1CCCCC1,0.57% (inactive)
20,Brc1cc(Br)c2ncnc(N3CCCCC3)c2c1,2.58% (inactive)
